p53null 32C tox: selectivity test: cytotoxicity in p53 null cells, permissive temperature. H1299-neo p53 null cells, ATP luminescence, 24 h, 32C. Potency, µM (top dose mostly 46.1 µM), usual class: cytotoxic. 0.62% of 55,000 active. AID 903; further: nearly all actives have a fitted effect of over 55% in size
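AC50 values derive from Hill modelling of qHTS concentration-response data (up to 46 uM) in H1299-neo cells. Cells were treated 24 h at 32C following overnight attachment at 37C; viability was read as cellular ATP.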
mTORC1 inh: inhibitors of mTORC1 signaling in Tsc2-/- p53-/- MEF cells; Tsc2-/- p53-/- MEF, phospho-rpS6 immunofluorescence/PI, 24 h; Potency, µM (titrated, usually from 38.3 µM), actives largely listed as inhibitors; 0.78% of 44,000 active; further: nearly all actives have a fitted effect of over 50% in size
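Readout is phospho-S6 Alexa 488 signal normalized to PI per well, reported as % active cells with thresholds set from rapamycin (7.5 nM) and DMSO controls. Cells: Tsc2-/-, p53-/- MEFs, 24 hrs compound at 37 C; PI cell number serves as viability.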
OvCa metastasis: blocks SKOV3ip1 adhesion and invasion in omental model; Potency, µM (top dose mostly 45.8 µM), actives largely listed as inhibitors; SKOV3ip1-GFP adhesion/invasion on 3D omental model, fluorescence; 0.1% of 46,000 active; further: nearly all actives have a fitted effect of over 65% in size
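Primary human omental fibroblast/mesothelial 3D culture pre-formed 48 h. SKOV3ip1-GFP cells added with compounds (0.36-46 umol/L), incubated 2 h RT/16 h 37 C, fixed; GFP cells quantified at 488/509 nm.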
p53null 39C kill: selectivity test: cytotoxicity in p53 null cells, nonpermissive temperature | H1299 p53-null (neo) cells, 39C, ATPlite viability, 24 h | AID 904 | 0.97% of 55,000 active | Potency, µM (series often up to 46.1 µM), usual class: cytotoxic; further: nearly all actives have a fitted effect of over 50% in size
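ATP-luminescence viability readout (ATPlite, 20 min RT) after 24 hr compound treatment at 39C of H1299-neo or H1299-p53A138V cells; titration up to 46 uM; normalized to DMSO and 100 uM tamoxifen; Hill-fit AC50.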
PMP22 txn prim: modulates PMP22 transcription in S16 Schwann cells | Potency, µM (top dose mostly 57.5 µM), actives largely listed as inhibitors | 2% of 43,000 active | S16 Pmp22-F2sN Schwann cells, FLuc/NLuc coincidence luminescence, 24 h; active means clear falling dose curves in both reporters; inconclusive means both reporters move, but less clearly or upward; inactive means either reporter flat; the % is the NLuc reporter signal
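Transcriptional readout in edited S16(c9) cells: two luciferases reported from the Pmp22 locus, measured in turn after 24 h compound incubation.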
S16 viability: toxic to S16 Pmp22-F2sN Schwann cells | S16 Pmp22-F2sN Schwann cells (luciferase reporters placed in the Pmp22 gene) viability, CellTiter-Glo, 24 h | Potency, µM (doses to about 57.5 µM), actives largely listed as cytotoxic | 0.48% of 43,000 active | AID 1508642; further: nearly all actives have a fitted effect of over 65% in size
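Luminescence from CellTiter-Glo, read by CCD camera after a 15 min room-temperature incubation, served as the viability signal. Reporter Schwann cells (S16 Pmp22-F2sN) had been treated with pin-transferred compounds for 24 h at 37C.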
Numbers stand for hits; . = inactive; ? = inconclusive; / = no result shown. In the library only some 3% were active in any assay of this set; here they are far more common. Unless noted, the call rests on the fitted dose curve; in most records, active means well fitted curve in the direction sought with a large enough effect; inconclusive means small, poorly fitted or top-dose-only effect, or another doubt; inactive means no such curve, though single readings can be large; an effect the other way counts as inactive or inconclusive.

SMILES | p53null 32C tox | mTORC1 inh | OvCa metastasis | p53null 39C kill | PMP22 txn prim | S16 viability
Cc1ccc(-c2nnc(Nc3cccc(Br)c3)c3ccccc23)cc1S(=O)(=O)N1CCN(C)CC1 | . | . | . | . | ? | ?
COc1cccc(C2CC(=O)Nc3cc4c(cc32)OCCO4)c1OC (stereo unspecified) | . | 15µM | . | . | . | .
CCOc1ccc(-c2cccc(NS(=O)(=O)c3ccc(C)s3)c2)nn1 | . | . | . | . | . | .
COc1ccc(C(=O)Nc2c(C(=O)c3ccc(F)cc3)oc3ccccc23)cc1 | . | . | . | ? | 10.2µM | .
COc1ccc(C)cc1S(=O)(=O)Nc1cccc(-c2ccc(N3CCC(C)CC3)nn2)c1 | . | . | . | . | / | /
CCOc1ccc(C2CC(=O)c3c([nH]c(C(=O)OCCOc4ccccc4)c3C)C2)cc1 (stereo unspecified) | . | . | . | ? | ? | 28µM
Cn1nnnc1SCCNCc1ccccc1OCc1ccccc1F | ? | . | . | . | ? | .
O=C(NCCCN1CCN(c2ccc(F)cc2)CC1)Nc1ccc(Cl)cc1 | . | ? | . | ? | ? | ?
CCCN1CCN(c2ncnc3sc(C(=O)Nc4c(C)cc(C)cc4C)c(C)c23)CC1 | . | . | . | . | ? | 25µM
COc1ccc2nc(NC(=O)c3nc(SCc4ccccc4F)ncc3Cl)sc2c1 | . | . | . | . | . | .
COc1ccc(Cl)cc1NS(=O)(=O)c1cc(-c2cc(C)no2)ccc1C | . | . | . | . | . | .
CCOc1cc2c(c(F)c1OCC)C(=N)N(CC(=O)c1cc(N3CCOCC3)c(OC)c(C(C)(C)C)c1)C2 | / | / | . | / | / | /
CCS(=O)(=O)c1oc(-c2ccc(F)cc2)nc1S(=O)(=O)c1ccc(Br)cc1 | . | 2.6µM | ? | ? | 3µM | 2.8µM
COc1ccc2c(c1)CCc1c(C(=O)Nc3ccccc3C(F)(F)F)noc1-2 | . | . | . | . | / | /
COc1ccc(S(=O)(=O)Nc2cccc(-c3ccc(N4CCC(C)CC4)nn3)c2)cc1OC | 3.2µM | . | . | 7.9µM | / | /
O=C(Nc1ccc(C(=O)N2CCCCC2)cc1)c1nsc2ccccc12 | 4µM | . | . | 4µM | . | ?
c1ccc(-c2cc(-c3ccccc3)c3c(n2)-c2ccccc2OC3)cc1 | / | . | . | / | . | .
Cc1cccc2c1-c1sc(C(=O)NCCc3ccc(Cl)cc3)cc1CO2 | . | ? | . | ? | ? | 32µM
COc1cccc(NC(=O)c2oc3ccccc3c2NC(=O)c2ccc(OC(C)C)cc2)c1 | 15.8µM | . | . | 12.6µM | . | .
CC(=O)Nc1ccc(S(=O)(=O)Nc2cccc(-c3ccc(N4CCCCCC4)nn3)c2)cc1 | ? | . | . | ? | / | /
COc1ccc2nc(C)cc(Nc3ccc(Cl)c(Cl)c3)c2c1 | ? | ? | ? | 13µM | ? | ?
CCOc1cc(CNCCSc2nnnn2C)ccc1OCc1ccc(Cl)cc1Cl | ? | ? | ? | 16µM | ? | ?
Nc1nc(=O)n([C@H]2C[C@H](O)[C@@H](CO)O2)cc1F | / | / | . | / | / | /
COc1cc(C2CC(=O)c3c([nH]c(C(=O)OCc4ccc(C)cc4)c3C)C2)cc(OC)c1OC (stereo unspecified) | . | . | . | ? | ? | .
CCn1c(=O)cc(OCC(=O)N2CCN(c3ccc(C)cc3)C(C)C2)c2ccccc21 (stereo unspecified) | . | . | . | 25µM | ? | .
SMILES | p53null 32C tox | mTORC1 inh | OvCa metastasis | p53null 39C kill | PMP22 txn prim | S16 viability
FC(F)(F)c1cccc(Nc2c3c(nc4ccc(Cl)cc24)CCC3)c1 | ? | 5.8µM | . | ? | ? | ?
CC(C)(O)CC(=O)NCCn1ccc2ncnc(Nc3ccc(Oc4cccc(C(F)(F)F)c4)c(Cl)c3)c21 | / | / | . | / | / | /
c1cc(N[C@@H]2CCNC2)nc(-c2cnc3ccc(-c4cn[nH]c4)cn23)c1 | / | / | . | / | / | /
COc1ccc(C(=O)NC(c2ccccc2Cl)c2cc(Cl)c3cccnc3c2O)cc1 (stereo unspecified) | ? | ? | . | . | ? | 3.2µM
CC1CCN(CCNC(=O)c2ccc(Cn3c(SCc4ccccc4)nc4cccnc43)cc2)CC1 | ? | . | . | 13µM | . | ?
O=C(NCCN1CCCCC1)c1ccc(Cn2c(SCc3ccccc3)nc3cccnc32)cc1 | 16µM | . | ? | 13µM | . | ?
COc1ccccc1-c1cccc(-c2c(O)c3cc(C#N)c(Cl)cc3[nH]c2=O)c1 | / | / | . | / | / | /
CN(C[C@@H]1COCCO1)S(=O)(=O)Nc1ccc2ccc3ncc(-c4cnn(C)c4)cc3c(=O)c2c1 | / | / | . | / | / | /
COc1cc(Cl)c(NS(=O)(=O)c2cc(-c3cc(C)no3)ccc2OC)c(OC)c1 | . | ? | . | . | . | .
CCCCNC(=O)c1c(C)oc2ncn(CC(C)C)c(=O)c12 | . | . | . | . | 11µM | ?
S=C(NCc1ccc2c(c1)OCO2)N1CCN(c2ncnc3c2oc2ccccc23)CC1 | / | / | . | / | / | /
CCC(CO)Nc1ncnc2c1cnn2-c1ccc(C)cc1 (stereo unspecified) | 15.8µM | . | . | . | ? | .
CCOc1ccc(-c2c(C)nn3c(C)c(C(=O)NCCN(C)C)cnc23)cc1OCC | . | . | . | . | . | .
CCOc1ccccc1Nc1nc(-c2cccc(Cl)c2)c2c(n1)-c1ccccc1OC2 | ? | 2.9µM | . | 13µM | . | .
CCc1c(O)cc(O)c(C(=O)c2ccc(OCCN3CCOCC3)c(OC)c2)c1CC(=O)N(CCOC)CCOC | / | / | . | / | / | /
COC(=O)c1cc(C)nc2c1c(=O)nc(SCc1c(C)cc(C)cc1C)n2C1CC1 | . | . | . | 13µM | ? | ?
CC1CCN(c2nc(-c3ccc(Br)cc3)nc3ccccc23)CC1 | . | . | . | . | . | .
O=C(Nc1cccc(C(F)(F)F)c1)c1cnn(-c2cccc(F)c2)c1C1CCNCC1 | . | 18µM | . | . | . | .
CCOC(=O)c1cc2c(=O)n3ccccc3nc2n(Cc2ccco2)c1=NC(=O)c1cccc(C)c1 | . | . | . | . | ? | ?
